Hits are enriched below; roughly 4% of the tested compounds scored in any of these assays.
HEK293 cAMP cs – parental HEK293 cAMP activation (counter-screen) | parental HEK293 CNG cAMP sensor, membrane potential fluorescence | Potency, µM (top dose mostly 57.1 µM), without a hit: top-dose activation, usual class: activators | 73,000 tested, 2.5% active | AID 938; note: % of control where 0% means no effect; nearly all actives have a fitted effect of over 55% in size
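Parental HEK 293 cells stably expressing a cAMP-gated CNG channel were loaded with membrane potential dye containing 100 uM RO 20-1724 for 60 min. Compound added for 30 min; depolarization read as fluorescence intensity at 590 nm.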
TSHR ag – TSH receptor (human) agonism; P16473; Potency, µM (series often up to 57.1 µM), inactives show top-dose activation, most hits filed as activators; HEK293-CNG-TSHR cells (CNG channel as cAMP sensor), membrane potential dye, cAMP; 73,000 tested, 0.48% active; active = well fitted activation curve with a large enough effect in the main read-out, with a control signal flat, not every such curve was filed as active; inconclusive = small, poorly fitted or top-dose-only effect, or a change in a side signal; inactive = no such curve, though single readings can be large or run the other way; % of control where 0% means no effect;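 note: the control signal comes from parental cells without the receptor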
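cAMP rise detected as CNG-channel membrane depolarization by fluorescent dye (emission 590 nm), 30 min after compound, following 60 min dye loading containing 100 uM RO 20-1724 at room temperature. Cells: TSHR/CNG HEK 293, with parental CNG HEK 293 as control.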
Caspase-1 inhib – allosteric or competitive inhibitors of human caspase-1. AID 900. 75,000 tested, 0.03% active. P29466. Caspase-1 enzyme, Ac-WEHD-AFC fluorogenic rate. Potency, µM (doses to about 57.5 µM), inactives show top-dose activity change, negative = inhibition, usual class: inhibitors;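 note: plate controls were vehicle for no effect and no substrate for full effect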
Target sequence (P29466 120-297 limits assumed): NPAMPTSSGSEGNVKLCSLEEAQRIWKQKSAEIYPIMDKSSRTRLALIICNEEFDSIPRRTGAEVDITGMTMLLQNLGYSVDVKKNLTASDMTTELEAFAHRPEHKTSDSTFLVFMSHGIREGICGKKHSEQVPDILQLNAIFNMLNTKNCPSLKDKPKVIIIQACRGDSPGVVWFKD
Target sequence (P29466 317-404 limits assumed): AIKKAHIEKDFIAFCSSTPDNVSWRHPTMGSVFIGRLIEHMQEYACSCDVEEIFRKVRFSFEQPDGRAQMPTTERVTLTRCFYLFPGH
PK Bst – alters activity of Bacillus stearothermophilus pyruvate kinase; purified pyruvate kinase, luminescence ATP production; ribose 5-phosphate activator present at AC10; 51,000 tested, 1.2% active; Potency, µM; in the data active = potency below about 11 µM; inconclusive = mostly about 12 µM to 25 µM;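 the screen sought inhibitors and activators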;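 note: scaled between full activation by ribose 5 phosphate and full inhibition by luteolin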
Caspase-7 inhib – caspase-7 (human) inhibition, allosteric or competitive; Potency, µM (series often up to 57.5 µM), for inactives: at the top dose activity change, negative = inhibition, hits mostly inhibitors; P55210; 75,000 tested, 0.02% active; recombinant caspase-7, Ac-DEVD-AFC fluorescence rate; active = well fitted inhibition curve with a large enough effect in the main read-out, with a control signal flat, not every such curve was filed as active; inconclusive = small, poorly fitted or top-dose-only effect, or a change in a side signal; note: % of control where 0% means no effect
GBA mod – alters purified human glucocerebrosidase activity; P04062; purified enzyme, resorufin glucoside fluorescence (screen aimed at inhibitors), 20 min; Potency, µM; 48,000 tested, 1.1% active; in the data active = potency below about 15 µM; inconclusive = mostly about 16 µM to 33 µM;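 note: the screen sought inhibitors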
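Wild-type enzyme at 0.2 nM final in 50mM citric acid/KH2PO4, 10mM sodium taurocholate, 0.01% tween-20, pH 5.9, with resorufin beta-D-glucopyranoside at 30 uM final. Compounds titrated, 20 min at RT, red fluorescence read; AC50 from titration.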
Active calls of the source: *; i = inactive; ? = inconclusive; / = no result given; [ ] = another dose, or the depositor's remark. Unless noted, calls come from the whole dose curve; as a rule, active = well fitted curve in the direction sought with a large enough effect; inconclusive = small, poorly fitted or top-dose-only effect, or another doubt; inactive = no such curve, though single readings can be large; an effect the other way counts as inactive or inconclusive. Potency is the fitted concentration of half-maximal effect.

SMILES	HEK293 cAMP cs	TSHR ag	Caspase-1 inhib	PK Bst	Caspase-7 inhib	GBA mod
COc1ccc(NC(=O)c2ccc3c(c2)C(=O)N(Cc2cccnc2)C3=O)c(OC)c1	-5%	-7%	0%	>57	0%	5*
Cn1c(-c2ccc(Br)o2)nc2cc(Br)ccc21	16µM*	?	-4%	/	-3%	>77
CCCCN(C)C(=O)CCC(=O)Nc1ccc2nc(N3CCOCC3)cc(C)c2c1	0%	1%	0%	>11	-3%	0.71*
C=CCn1c(SCC(=O)NCC2CCCO2)nc2scc(-c3ccco3)c2c1=O (stereo unspecified)	20%	24%	0%	>57	-4%	>77
OC[C@@H]1NC[C@@H](O)[C@H]1O	-8%	11%	2%	/	-1%	/
CCCOc1ccc(C(=O)C(c2ccccc2)N2CCOCC2)cc1 (stereo unspecified)	25µM*	?	-1%	>57	1%	>77
O=C(c1ccco1)N1CCN(S(=O)(=O)c2ccc(Oc3ccccc3)cc2)CC1	20µM*	?	-1%	>57	-2%	>77
CC1CCC(C(=O)O)([C@H](Br)C(=O)O)CC1 (stereo partly specified)	7%[11.4 µM]	-3%[11.4 µM]	-2%[11.5 µM]	/	2%[11.5 µM]	/
N#CCCn1c(=O)c(-c2ccc(Cl)cc2)nc2cnc(N3CCNCC3)nc21	-7%	-8%	/	/	?	/
CS[C@@H](CC(=O)O)C(=O)O	2%[11.4 µM]	-1%[11.4 µM]	0%[11.5 µM]	/	1%[11.5 µM]	/
N#Cc1nc(-c2ccc(OCc3ccc(Cl)cc3)cc2)oc1N1CCOCC1	24%	8%	1%	>57	0%	>77
Cc1cc(/C=N/n2cnnc2)c(C)n1-c1ccc(Cl)cc1Cl	3.2µM*	?	-2%	/	-3%	/
COC(=O)c1ccc(OC)c(CSc2nnc(COc3cccc(C)c3)o2)c1	?	?	-4%	>57	-1%	>77
CC[C@H](C)N(C)C(=O)c1cc2ccccc2c(-c2ccccc2Cl)n1	?	25µM*	-3%	/	-1%	/
COc1ncc2nc(-c3cn(C)c4ccccc34)c(=O)n(CCc3ccccc3)c2n1	12%	6%	/	/	?	/
CNC(=O)c1cc2cc(OC)ccc2oc1=N	9%	-1%	/	/	?	>77
O=[N+]([O-])c1ccc2c(N=Nc3ccc4ccccc4c3O)c(O)cc(S(=O)(=O)O)c2c1	?	?	-3%[11.5 µM]	/	-9%[11.5 µM]	/
CCOC(=O)c1c(C)c(C(=O)Nc2cc(F)ccc2F)c(C)n1C	7.9µM*	?	2%	>57	-1%	>77
CCOC(=O)C1=C(C)NC(SCC(=O)Nc2cc(C)on2)=C(C#N)C1c1cccs1 (stereo unspecified)	23%	17%	-3%	>57	-4%	1.9*
O=C1C2=CC[C@@H]3C(=O)N(c4ccc(F)cc4F)C(=O)[C@H]3[C@H]2[C@H](O)[C@H]2O[C@H]12	6%[11.4 µM]	4%[11.4 µM]	-10%[11.5 µM]	/	-11%[11.5 µM]	/
CCN(CC)CC[n+]1ccc2c(C)c3[nH]c4ccccc4c3c(C)c2c1	19%[11.4 µM]	4%[11.4 µM]	-5%[11.5 µM]	/	-9%[11.5 µM]	/
N[C@@H](Cc1cccc([N+](=O)[O-])c1)C(=O)O	5%[11.4 µM]	-4%[11.4 µM]	6%[11.5 µM]	/	0%[11.5 µM]	/
CCOC(=O)CCN1C(=O)[C@@H]2[C@H]3C(=CC[C@H]2C1=O)C(=O)[C@H]1O[C@H]1[C@H]3O	6%[11.4 µM]	-3%[11.4 µM]	?	/	?	/
CCC(C)(C(=O)NC1CCCC1)N(Cc1cccs1)C(=O)Cc1cccs1 (stereo unspecified)	2.5µM*	?	0%	>57	-2%	>77
CCC[C@@H]1C[C@@]1(CCC)C(NP(=O)(c1ccccc1)c1ccccc1)c1ccc(Cl)cc1 (stereo partly specified)	13µM*	?	-2%	/	-3%	/
CCCC[C@@H]1C[C@H]1C(NC(=O)c1ccco1)c1ccccc1C(F)(F)F (stereo partly specified)	32µM*	?	-2%	/	-1%	/
CN1CCN(c2ccc(NC(=O)c3ccc4c(c3)OCO4)cc2)CC1	-6%	-8%	-3%	/	0%	>77
